# Experimental data from article PMC4552634, “A New Set of Chemical Starting Points with Plasmodium falciparum Transmission-Blocking Potential for Antimalarial Drug Discovery” (PLoS ONE, 2015).
# Where two headings read alike, the source gives them in different places. Screen size: about 13,000 compounds; about 3,200 (25%) showed an effect of 50% or more. The list shows a part of the results.
# System: P. falciparum stage V gametocytes
# Set-up: BacTiter-Glo ATP luminescence viability of purified stage V gametocytes in 384-well plates, per cent inhibition versus DMSO
# Details: 48 h, 5 µM, inhibitor
SMILES,% Inhibition [%],% Inhibition (% Inhibition) [%]
S=C(NN=Cc1ccccn1)Nc1ccc2c(c1)OCCO2 [TCMDC-132009],95.93,–
CCn1c(SCC(=O)Nc2cc(C(F)(F)F)ccc2Cl)nc2ccccc2c1=O [TCMDC-125426],3.057,–
CC(CON1C(N)=NC(N)=NC1(C)C)c1ccc(Cl)cc1Cl (stereo not shown) [TCMDC-131687],1.916,–
CCCNC(=O)c1cncc(-c2ccc(CNC(CC)c3ccccc3)cc2)c1 (stereo not shown) [TCMDC-134238],-1.576,–
Cc1cc(N)cc2[nH]c(-c3ccc(N)cc3)nc12 [TCMDC-124391],-6.074,–
Cc1nc(NCc2ccccc2)cc(NCC(O)c2ccc(O)cc2)n1 (stereo not shown) [TCMDC-135163],19.67,–
CSc1c(CNCCCNc2cc(=O)c3ccccc3[nH]2)[nH]c2ccccc12 [TCMDC-140648],-17.76,–
O=C(Cc1cnc[nH]1)Nc1ccc(-c2cccc(-c3nc4ccc(C(F)(F)F)cc4[nH]3)c2)cc1 [TCMDC-136949],9.618,–
CCNS(=O)(=O)c1ccc(Oc2ccc([N+](=O)[O-])cc2)cc1 [TCMDC-137451],-0.3916,–
CC(=O)Nc1ccc(CN2CCC(NC(=O)c3cc(-c4ccc(N(C)C)cc4)cs3)C2)cc1 (stereo not shown) [TCMDC-134477],92.99,–
O=C(/C=C/c1ccsc1)N1CCC(CCN2CCC(c3c[nH]c4ccccc34)CC2)CC1 [TCMDC-140263],102.1,–
CCOC(=O)c1cccc(NC(=O)Nc2cc(C)nc3ccccc23)c1 [TCMDC-138957],-2.163,–
O=C(/C=C/c1ccc(Cl)c(Cl)c1)NCCCCCCN1CCN(C(=O)Nc2cccc(Cl)c2)CC1 [TCMDC-135831],-35.92,–
O=C(NCc1cccs1)[C@H](Cc1ccccc1)Nc1ccnc(NCCc2ccccc2)n1 [TCMDC-134810],62.6,–
COc1cc2nc(N(C)C3CCN(Cc4ccccc4)CC3)nc(N)c2cc1OC [TCMDC-131894],19.02,–
O=c1cc(NCC2(CNCc3cn(Cc4ccccc4)c4ccccc34)CCCCC2)[nH]c2ccccc12 [TCMDC-140540],-59.9,–
O=C(Nc1nc(-c2ccccn2)cc2ccccc12)c1cccc(Cl)c1 [TCMDC-123886],116.1,–
Cc1nc2nc(N)nc(N)c2c(C)c1Cc1cccs1 [TCMDC-137642],-3.344,–
CN1CCC(NCCS(=O)(=O)c2cccc(Nc3ccc(-c4cccc(F)c4)cn3)c2)CC1 [TCMDC-134370],8.325,–
O=C(Nc1ccc(-c2oc(C(=O)NCCc3cccc(Cl)c3)cc2-c2ccncc2)cc1)Nc1cccc(Cl)c1 [TCMDC-135809],-31.28,–
CCc1nc(N)nc(N)c1-c1ccc2c(c1)CCCC2 [TCMDC-137366],1.403,–
CC(NC(=O)c1ccc(O)c(-c2ccc(Cl)c(Cl)c2)c1)C(=O)NCCN1CCCC1 (stereo not shown) [TCMDC-140827],-9.232,–
Cc1cccc(-c2ccc(CNC3CCN(CC4Cn5c(=O)ccc6ccc(F)c4c65)CC3)cn2)c1 (stereo not drawn) [TCMDC-134413],-59.7,–

SMILES,% Inhibition [%],% Inhibition (% Inhibition) [%]
Cc1sc(CNCCCNc2cc(=O)c3ccccc3[nH]2)c(I)c1C [TCMDC-140907],-22.52,–
O=C(NC1CCN(CC2(c3ccccc3F)CCCC2)CC1)c1ccn[nH]1 [TCMDC-124837],65.27,–
Cc1cc(-c2nc3ccc(C(=O)NCc4ccccc4)cc3n2C2CCN(C(=O)c3ccc(-c4ccccc4)cc3)CC2)ccn1 [TCMDC-135884],25.38,–
CCCN(CCC)C(=O)c1cc(C(=O)N[C@@H](Cc2ccccc2)[C@H](O)CNC2CC2)cc(N2CCCCS2(=O)=O)c1 [TCMDC-138892],8.102,–
Cc1cccc(Cn2c(C(N)=O)nn(-c3ccc([N+](=O)[O-])cc3C#N)c2=S)c1 [TCMDC-134720],78.61,–
O=S(=O)(NCCN1CCCC1)c1cccc(-c2ccc(CNCc3ccccc3)cc2)c1 [TCMDC-132240],108.6,–
COc1cc(C(=O)Nc2nc3ccccc3[nH]2)ccc1OCC(=O)Nc1cccc(C(F)(F)F)c1 [TCMDC-125460],11.63,–
Cc1ccc(-c2csc(C)n2)c(C)c1 [TCMDC-125751],2.132,–
COc1ccc2nccc([C@@H](O)CN3CCC(NC/C=C/c4cccnc4)CC3)c2c1 [TCMDC-140747],-1.69,–
Cc1nc2ccc3ccc(CNc4ccc5c(c4)CN([C@H](CCC(=O)O)C(=O)O)C5=O)cc3c2c(=O)[nH]1 [TCMDC-138033],21.85,–
CC[C@H](C)CNC(=O)c1ccc(-c2cccc(CN3CCC(N4CCCC4)CC3)c2)nc1 [TCMDC-134222],28.35,–
Cc1nn(C)cc1C(C)Nc1nncc(-c2ccc(C(F)(F)F)cc2)n1 (stereo not shown) [TCMDC-124694],-19.2,–
O=c1cc(NCCCNCc2cc3c(Cl)cccc3s2)[nH]c2ccccc12 [TCMDC-140333],-87.93,–
CCc1cc(Cc2cnc(N)nc2N)cc(CC)c1OC [TCMDC-137697],-15.83,–
CC(C)CCNC(=O)c1cc(C(=O)c2cc(F)ccc2O)cn(CCC(C)C)c1=O [TCMDC-124499],0.8137,–
O=C(CC1SC(N2N=C(c3cccs3)CC2c2ccccc2)=NC1=O)Nc1ccccc1F (stereo not drawn) [TCMDC-124761],0.7985,–
O=C(Nc1nccs1)c1cn(-c2ccccc2)nc1-c1ccc(Cl)s1 [TCMDC-123623],9.788,–
CCOC(=O)c1ccc(OCc2ccc(-c3ccccc3)cc2)cc1 [TCMDC-131397],4.826,–
CS(=O)(=O)CCNc1cc(N2CCc3ncnc(Nc4ccc(OCc5cccc(F)c5)c(Cl)c4)c3C2)ncn1 [TCMDC-135477],58.91,–
O=C(/C=C/c1ccc(Cl)c(Cl)c1)NCCCCCN1CCC(c2c[nH]c3ccccc23)C(O)C1 (stereo not shown) [TCMDC-139656],–,-35.83
COc1c(C2CCN(CCCCNC(=O)c3ccc(-c4ccc(NC(=O)C(F)(F)F)cc4)cc3)CC2)ccc2c1CCCC2 [TCMDC-134380],96.81,–
Cc1ccc(N2C(N)=NC(N)=NC2(C)C)cc1 [TCMDC-131578],18.97,–
CC(C)c1nc2c(N)nc(N)nc2nc1N [TCMDC-141986],9.894,–
